Measured values as given in PubChem BioAssay (NCI).
This is part of a sample that, as a whole, favours compounds with a hit. Of some 83,000 tested, about 20% had one in any assay.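 The test compound was applied at a single concentration to cells in 96-well plates for 48 hours, and percent growth was recorded.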 Activity calls are given as the source filed them.

What follows are compounds tested on U251 CNS (assay: NCI-60 one-dose screen, 48 h (100 = growth as untreated, 0 = no growth, -100 = all killed)). Settings: 10 µM unless noted.
Procedure: Growth inhibition of the U251 human tumor cell line is measured as a screen for anti-cancer activity. Cells are grown in 96 well plates and exposed to the test compound for 48 hours. Compounds are tested at a single concentration, which is 10^-5 M for most compounds. The reported endpoint is percent growth (GI% or GIPRCNT), where numbers from 0 - 100% represent growth inhibition, and numbers from -100% - 0 represent cell death. For example, a value of 40 represents 60% growth inhibition. A value of 0 means no net growth occurred over the course of the experiment. A value of -40 indicates 40% of cells at the beginning of the experiment died by the end of the experiment. A value of -100 means all cells are dead at the end of the experiment.
NCI-60 Human Tumor Cell Lines Screen was performed using the standard one-dose NCI protocol, which is described in more detail at https://dtp.cancer.gov/discovery_development/nci-60/default.htm.
Compounds with GIPRCNT values below 10 were considered active. Activity score was based on GIPRCNT using the following formula: […]
Score is 0 for GIPRCNT values of 100 or above, 50 for GIPRCNT values of 0, and 100 for GIPRCNT values of -100.

Compound	growth
Clc1ccccc1CNc1c2ccccc2nc2ccccc12	23.2% (inactive)
O=C(CCCCCCN1CC(=O)N2[C@@H](c3ccc(Cl)c(Cl)c3)c3[nH]c4ccccc4c3C[C@H]2C1=O)NO	40.5% (inactive)
COc1ccc(/C=C(\C#N)c2cc(OC)c(OC)c(OC)c2)cc1	15.4% (inactive)
CCN1C(=O)N(CC)C2C1NN=c1s/c(=C\c3ccco3)c(=O)n12 (stereo not given)	22.7% (inactive)
C=C[C@H]1CCC/C=C/[C@@H]2C[C@H](O)C[C@H]2[C@H](O)/C=C/C(=O)O1	14.6% (inactive)
CCN(CC)c1ccc2c(cc1=O)[C@@H](NC(C)=O)CCc1cc(OC)c(OC)c(OC)c1-2	11.8% (inactive)
Cc1ccc(NC(=O)c2cc(NCc3cc(O)ccc3O)ccc2O)cc1	95.4% (inactive)
CCOC(=O)c1cc(N)nc2ccccc12	103% (inactive)
Nc1c(C(=O)Nc2ccccc2)sc2nc3c(cc12)C(=O)CCC3	25.7% (inactive)
Clc1ccc(-c2nc(-c3cccs3)no2)cc1	84.6% (inactive)
CNC1=C([N+](=O)[O-])C(c2ccccc2O)C(C#N)=C(c2cccs2)O1 (stereo not given)	91.5% (inactive)
COc1cccc(/C=N\Nc2ccc([N+](=O)[O-])cn2)c1O	21.7% (inactive)
CCN(CC)c1ccc(/C=N/NC(=O)c2ccc(S(C)(=O)=O)cc2)c(O)c1	20.6% (inactive)
COc1cc(CN(CCC(O)N2CCCC2=O)Cc2ccc3c(c2)OCO3)cc(OC)c1OC (stereo not given)	102% (inactive)
CCS(=O)(=O)Nc1cccc(Nc2c3cccc(C)c3nc3c(C)cccc23)c1OC	7.01% (active)
O=C(NCCN1CCCCC1)n1cc(-c2ccncc2)c(-c2ccc(Cl)c(O)c2)n1	98.5% (inactive)
O=C(N/N=C\c1cc(Br)ccc1O)c1ccncc1	28.6% (inactive)
COc1ccc(CNc2c3ccccc3nc3ccc(OC)cc23)cc1	16.1% (inactive)
Cc1cccc(/C=N/n2c(-c3ccc(Cl)cc3)nc3c(Br)cc(Br)cc3c2=O)c1	43% (inactive)
O=C(/C=C/c1ccc(F)cc1)N1CCN(C(=O)/C=C/c2ccc(C(F)(F)F)cc2)CC1	107% (inactive)

Compound	growth
O=C(Nc1ccc(Cl)cc1)c1cc(-c2ccc(Cl)cc2)c2sc(=O)[nH]c2n1	0.838% (active)
CNC(=O)OC1C(O[C@H]2C[C@H]3[C@@H]4CC=C5C[C@@H](O)CC[C@]5(C)[C@H]4CC[C@]3(C)[C@H]2[C@H](C)C(=O)CCC(C)C)OCC(O)C1OC1OCC(O)C(O)C1OC(=O)c1ccc(OC)cc1 (stereo not given in full)	1.48% (active)
COc1ccccc1CNCCCN1C(=O)c2ccc3c4c(ccc(c24)C1=O)C(=O)N(CCCCNCCCN)C3=O	-84.3% (active)
COc1cccc(C2C(C#N)=C(N)Oc3cc4c(cc32)OCO4)c1 (stereo not given)	23.4% (inactive)
C#CCO[C@H]1CC[C@H](OCC#C)[C@@H]2[C@H]1[C@H]1C[C@@H]3[C@@]4(C)CCC[C@@](C)(C(=O)OC)[C@@H]4CC[C@@]23C=C1C(C)C	46.8% (inactive)
O=C(N/N=C/c1ccc([N+](=O)[O-])cc1)c1ccccc1Nc1ccnc(C(F)(F)F)c1	88.7% (inactive)
Clc1ccc(-c2cnc3nonc3n2)s1	87.9% (inactive)
CCCCCCCC/C=C/CCCCCCCC1=NC(C)(C)CN1C(C)C	-76.1% (active)
COc1ccc(/C=C/c2nc3ccccc3c(=O)n2-c2ccc(C#Cc3ccc(C(C)(C)C)cc3)cc2C)c(OC)c1	75.3% (inactive)
CCOC(OCC)c1cnc2nc(NC(C)=O)[nH]c(=O)c2n1	104% (inactive)
CCN(CC)CCNC(=O)n1cc(-c2ccncc2)c(-c2ccc(Cl)c(OC)c2)n1	90.3% (inactive)
N/C(=N\OC(=O)c1ccccc1)C(Cc1ccccc1)C(=O)NOC(=O)c1ccccc1 (stereo not given)	-71% (active)
CC(CN1CCN(CC(C)Nc2ccnc3cc(Cl)ccc23)CC1)Nc1ccnc2cc(Cl)ccc12 (stereo not given)	0.467% (active)
CCN(CC)C(=O)O/N=C(/C)c1ccccc1	89.7% (inactive)
CN(C)CCCn1c(=O)c2cc([N+](=O)[O-])ccc2c2cnc3[nH]ccc3c21	57.4% (inactive)
Nc1nc(NC2CC2)cc(-c2cccc(Cl)c2Cl)n1	39.1% (inactive)
COC1(OC)C2(Cl)CCC1(Cl)C(Cl)=C2Cl	97.8% (inactive)
CN1C2CCC1/C(=C\c1ccc(Cl)cc1)C(=O)/C2=C/c1ccc(Cl)cc1	13.6% (inactive)
CCCCCCCCCCCCC1CCC(=O)O1 (stereo not given)	101% (inactive)
COc1cc(/C=N/NC(=O)Cn2c(-c3ccc(C)o3)nc3ccccc32)ccc1OCc1ccccc1	88.5% (inactive)
